Each structure is given as a SMILES string. About 410 (23%) of roughly 1,800 compounds were called active. Only a sample is shown. Potency and affinity values are given separately. Unmarked numbers belong to inactive results. How the calls were made is not given here.

The experiment is described as follows: viability of Vero cells under compound – cytotoxicity control for flavivirus capping enzyme inhibitors (AID 588742). The conditions noted are these: cytotoxicity counter-screen; series mostly up to 40 µM; viability: at the top concentration.
By viability is commonly meant a read-out of living cells in per cent, often relative to untreated cells. Turning to `O=C(O)CN1C(=O)/C(=C\c2cccc(OCc3ccc(Cl)cc3)c2)SC1=S`, the “viability” value was 89.3%.

Take `O=[N+]([O-])c1ccc(N/N=C2/CCCCC2c2ccccn2)c([N+](=O)[O-])c1` (stereo unspecified): the “viability” value is 91.9%.

In the case of `CCCc1nc2nc(C)c(NS(=O)(=O)c3ccc(C4CCCCC4)cc3)c(=O)n2[nH]1`, the “viability” value was 103%.

In the case of `COc1ccc(Cl)cc1/C=C1/C(=O)ON=C1C`, the “viability” value is 93.8%. The value for `COc1ccc(OC)c(N2C(=O)C(Cl)=C(N3CCOCC3)C2=O)c1` was 110%; that for `CN1c2ccccc2C(C)(C)C12C=Nc1c(ccc3ccccc13)O2` (stereo unspecified) was 92.2%. Take `O=C(COC(=O)c1ccc(NS(=O)(=O)c2cccs2)cc1O)NC1CCCCC1`: the “viability” value was 87.3%. The value for `O=C1CCCc2cc(S(=O)(=O)N3CCC(C(=O)NCc4ccccc4)CC3)ccc2N1` was 96.7%; that for `C=CCN1C=C2C(=O)C(C)(OC(=O)c3cnc4ccccc4n3)C(=O)C=C2C=C1/C=C/COC` (stereo unspecified) was 107%; that for `COC/C=C/C1=CC2=CC(=O)C(C)(OC(=O)c3cnc4ccccc4n3)C(=O)C2=CN1C1CC1` (stereo unspecified) was 93.5%. The value for `CCc1ccccc1N1C(=O)C(Cl)=C(N2CCOCC2)C1=O` was 89.8%; that for `Cc1ccccc1N1C(=O)C(Cl)=C(N2CCOCC2)C1=O` was 90.7%. The value for `Cc1ccc(Nc2cc(C)c(O)c(C)c2)cc1` was 92.6%; that for `Cc1ccc(S(=O)(=O)Nc2nc3ccccc3nc2NCc2ccco2)cc1` was 105%. As to `CC(C)C[C@H]1CN=C(Nc2ccccc2)N1CC(C)C`, the “viability” value is 96.1%. Take `Cc1ccc(OCC(=O)c2ccc(Cl)s2)c([N+](=O)[O-])n1`: the “viability” value is 95.8%. For `CCOc1ccc2c(c1)C(C)=CC(C)(C)N2C(=O)Nc1ccccc1` the value was 99.6%; for `CN1C(=O)/C(=C/c2cccc([N+](=O)[O-])c2)C(=O)N1c1ccccc1`, 99.7%; for `O=c1[nH]c(/C=C/c2cccc([N+](=O)[O-])c2)c([N+](=O)[O-])c(=O)[nH]1`, 103%. For `Cc1cc(C)cc(NC(=S)N(Cc2ccc(Cl)cc2)Cc2ccc(C(=O)O)cc2)c1` the value was 86.2%.

Consider `CSC1=C(C#N)C(=O)NC(c2ccccc2O)S1` (stereo unspecified), for which the “viability” value was 102%.

As to `Cc1ccc(OCc2ccc(C(=O)Nc3nccs3)o2)cc1C`, the “viability” value is 103%. For `CCn1c(C)[n+](CCCS(=O)(=O)[O-])c2cc(Cl)c(Cl)cc21` the value was 106%; for `O=S(=O)(O)c1cccc2cccc(Nc3ccccc3)c12`, 93.8%. As to `COc1ccc(/C=C2/SC(=S)N(NS(=O)(=O)c3ccc(C)cc3)C2=O)cc1`, the “viability” value was 96.9%. For `CCC(COC)Oc1cc(NCc2ccccc2)c2ncn(C(C)C)c2c1` (stereo unspecified) the value was 85.8%; for `CCCCC1=CC2=C(c3ccco3)C(=O)C(C)(OC(=O)c3ccc(OC)cc3)C(=O)C2=CN1CC1CC1` (stereo unspecified), 83.4%. For `Cc1cc(SCC(=O)c2cccc([N+](=O)[O-])c2)nc(=O)[nH]1` the value was 97.7%; for `Cc1[nH]n(-c2ccccc2)c(=O)c1C(c1cccc([N+](=O)[O-])c1)c1c(C)[nH]n(-c2ccccc2)c1=O`, 85.4%; for `O=c1nc(/C=C/c2cc([N+](=O)[O-])ccc2Cl)cc(C(F)(F)F)[nH]1`, 103% [at 20 µM]. The value for `Cc1ccc(S(=O)(=O)NN2C(=O)/C(=C/c3cccs3)SC2=S)cc1` was 98.3%; that for `CC1=NN(c2ccccc2)C(=O)C1=Cc1ccccc1` was 104%. As to `COc1cc(NC(=O)c2ccco2)c(OC)cc1NC(=O)CCC(=O)Nc1cc(C)ccc1C`, the “viability” value was 101%. The value for `COc1cc(/C=C2/SC(=S)N(CC(=O)O)C2=O)ccc1OCC(=O)Nc1ccc(C)c(C)c1` was 97.2%.

With `CCOC(=O)/C(=C\c1cn(C)c2ccccc12)[N+](=O)[O-]`, the “viability” value was 95.5%. Take `CCOc1cc(/C=C2\C(=O)ON=C2c2ccccc2)ccc1OC`: the “viability” value is 103%. The value for `O=C1C(Cl)=C(N2CCOCC2)C(=O)N1c1ccccc1` was 94.5%.

Take `Cc1cc(NS(=O)(=O)c2ccc(Nc3nc(-c4sc(N)nc4C)cs3)cc2)no1`: the “viability” value is 95.2%. In the case of `CCc1sc(C(C2C(=O)CC(C)(C)CC2=O)C2C(=O)CC(C)(C)CC2=O)cc1[N+](=O)[O-]`, the “viability” value is 97%.

`Cc1ccc(CNC(=O)CSc2n[nH]c(N)n2)cc1`: the “viability” value is 94.2%. With `CCCCC(NC(=O)Cc1c(C)c2cc3c(-c4ccccc4)coc3c(C)c2oc1=O)C(=O)O` (stereo unspecified), the “viability” value was 94.3%. For `Oc1ccc(N=Nc2ccccc2-c2nn[nH]n2)c(O)c1` the value was 98.7%.

`CC(C)OP(=O)(OC(C)C)C1(NS(=O)(=O)c2ccc(Cl)cc2)C=C(Cl)C(=O)C(Cl)=C1`: the “viability” value is 89.6%. The value for `CC1=NN(c2ccc(Br)cc2)C(=O)/C1=C/c1ccc(-c2ccccc2C(=O)O)o1` was 96.6%; that for `Cc1ccccc1-c1ncc(CN2CCN(C3CCCCC3)C(CCO)C2)cn1` (stereo unspecified) was 105%. In the case of `CC1(C)Cc2c(C#N)c(N)sc(=S)c2CS1`, the “viability” value is 91.3%. For `COc1ccc(N2C(=O)C3CCCN3C2c2cccc(Br)c2)cc1` (stereo unspecified) the value was 101%; for `O=[N+]([O-])c1ccc(N/N=C/c2ccc(O)c(O)c2O)c(S(=O)(=O)N2CCOCC2)c1`, 93.6%; for `O=C(CCc1ccc(S(=O)(=O)N2CCOCC2)cc1)N/N=C/c1ccc(O)c(O)c1O`, 102%. For `Oc1ccc2ccccc2c1C=NC12CN3CCN(CN(C3)C1)C2` the value was 95.7%; for `CCN(CC)c1ccc(SS(=O)(=O)O)cc1`, 90.7%; for `O=C(O)c1ccc(N(c2ccccc2)c2ccccc2)cc1`, 96%. For `COc1ccccc1CNC(=O)CN1C(=O)N(C)C2(CCCCC2)C1=O` the value was 106%; for `O=c1[nH]n2c(=O)c3c([nH]c2c1N=Nc1cccc(Cl)c1)CCCC3`, 107%. Consider `CC(C)CSC1=NSC2=NC(=O)/C(=C\c3ccccc3)C(=N)N12`, for which the “viability” value was 90.5%. The value for `Nc1ccc(N2CCOCC2)c2nonc12` was 92.8%; that for `O=C(O)c1ccc(COc2ccccc2C=C2C(=O)c3ccccc3C2=O)cc1` was 90.2%. For `Cc1ccccc1SCC(=O)OCC(=O)Nc1ccc(N(C)C)cc1` the value was 101%; for `CN(C)c1ccc(NC(=O)CCCc2ccccc2)cc1`, 100%; for `O=C(O)c1cccc(NC2=C(Cl)C(=O)c3ccccc3C2=O)c1`, 89.2%.

On to `CC(=O)N(C(C)=O)N1C(=O)C2C3c4ccccc4C(c4ccccc43)C2C1=O` (stereo unspecified), for which the “viability” value was 105%.

`O=C(CN1C(=O)/C(=C2\SC(=S)N(CCS(=O)(=O)O)C2=O)c2ccccc21)Nc1cccc(Br)c1`: the “viability” value was 94.1%. The value for `O=C1/C(=C/c2cccc(F)c2)SC(=S)N1NS(=O)(=O)c1ccccc1` was 99.2%. For `CCNc1sc(C(=O)c2cccs2)c(N)c1C#N` the value was 95.9%. For `CC(C)CN1C(=O)/C(=C/c2ccco2)NC1=S`, the “viability” value is 95.4%.

Regarding `Cc1cccc(OC(C)C(=O)OCC(=O)Nc2sccc2C(N)=O)c1` (stereo unspecified), the “viability” value is 101%. In the case of `CC(=O)C1CCC2C3CCC4=CC(=O)CCC4(C)C3(Br)C(=O)CC12C` (stereo unspecified), the “viability” value was 90.9%. The value for `COC(=O)CCC(=O)OC1(C)C(=O)C2=CN(Cc3ccccc3)C(c3ccc(OC)cc3)=CC2=C(Br)C1=O` (stereo unspecified) was 102%. The value for `O=c1c([N+](=O)[O-])c(O)c2ccccc2n1Cc1ccccc1` was 102%. The value for `Nc1nc(N=Nc2ccc(O)cc2)cc(=O)[nH]1` was 99.2%. As to `Cc1cc(C(=O)O)ccc1-c1ccc(/C=C2\NC(=O)N(Cc3ccc(F)cc3)C2=O)o1`, the “viability” value is 83.7%. For `CCS(=O)(=O)c1nc(S(=O)(=O)c2ccc(Cl)cc2)c(N2CCC(O)CC2)s1` the value was 98.7%. For `O=C1C2C3CCCC3=C3CCCC3C2C(=O)N1c1cccc(Cl)c1` (stereo unspecified) the value was 101%. For `O=C(O)c1cccc(Nc2nc3ccccc3nc2NS(=O)(=O)c2cccs2)c1` the value was 96.3%; for `Cc1ccc(N2NC(=O)/C(=C/c3ccc(-c4ccc(Cl)c(C(=O)O)c4)o3)C2=O)cc1C`, 95%; for `COc1cccc(/C=C2\C(=O)C(=O)c3ccccc32)c1`, 97.9%. Take `O=C1C(Cl)=C(Oc2ccccc2)C(=O)c2ccccc21`: the “viability” value was 85.8%.

With `CC(=O)OCC1=C(C(=O)O)N2C(=O)C(NC(=O)c3ccc(COc4cccc(Cl)c4Cl)o3)C2SC1` (stereo unspecified), the “viability” value is 111%. For `O=C(NCCCN1CCOCC1)c1ccc(NS(=O)(=O)c2ccccc2)cc1` the value was 104%; for `O=C(c1c(F)cccc1F)N1CCCC1`, 101%; for `Oc1ccc(/C=N/Nc2ccc(Cl)nn2)c(O)c1O`, 96%. For `C#CCOc1ccc(/C=C2/C(=O)N(c3ccc(S(N)(=O)=O)cc3)N=C2C)cc1OC` the value was 97.6%; for `O=C(CCN1C(=O)/C(=C\c2ccccc2F)SC1=S)Nc1ccc(C(=O)O)c(O)c1`, 109%; for `COC(=O)c1sc(N2C(=O)C(O)=C(C(=O)c3ccc(C)o3)C2c2ccc([N+](=O)[O-])cc2)nc1C` (stereo unspecified), 97%. For `CC[n+]1c(/C=C2\C=C(C)CC(C)(C)C2)sc2ccccc21` the value was 86.9%; for `O=C(O)c1cccc(N2C(=O)c3cc([N+](=O)[O-])cc4cc([N+](=O)[O-])cc(c34)C2=O)c1`, 97.3%; for `CC1=NN(c2ccccc2)C(=O)/C1=C\c1ccc(Oc2ccc([N+](=O)[O-])cc2[N+](=O)[O-])cc1`, 94.5%. Consider `O=C(c1cccc(S(=O)(=O)N2CCOCC2)c1)N(Cc1ccc(F)cc1)Cc1ccco1`, for which the “viability” value is 88.5%.

For the molecule `Cc1ccc(C2/C(=C(/O)c3ccc(Br)cc3)C(=O)C(=O)N2Cc2ccco2)o1` (stereo unspecified), the “viability” value is 103%. Take `CCc1ccc([C@@H]2CC=C(C(=O)O)[C@H](c3ccc(C)cc3)N2S(=O)(=O)c2ccc(C)cc2)cc1`: the “viability” value was 82.7%. The value for `O=C(O)/C=C/C(=O)c1c(-c2ccccc2)[nH]c2ccccc12` was 94%; that for `CCc1ccc(NC(=O)C2=CC=CN3CCS(=O)(=O)N=C23)cc1` was 101%. The value for `Cc1noc(NS(=O)(=O)c2ccc(NC(=O)c3ccccc3NS(=O)(=O)c3ccc(F)c(F)c3)cc2)c1C` was 100%; that for `O=C1C(Cl)=C(N2CCOCC2)C(=O)N1c1ccc(Br)cc1` was 101%; that for `Cc1ccc(C)c(OCC(=O)NCC2COc3ccccc3O2)c1` (stereo unspecified) was 89.8%. For `COc1nc(OC)nc(N2CCC(C(=O)NC3CC3)CC2)n1` the value was 95.8%. With `O=C(O)CN1C(=O)/C(=C\c2cc(Br)ccc2OCc2ccc(Cl)cc2)SC1=S`, the “viability” value was 92.4%.

`O=C(O)CCN1C(=O)/C(=C\c2cccc(Oc3ccccc3)c2)SC1=S`: the “viability” value was 107%. The value for `COc1cc(/C=C2/S/C(=N/S(=O)(=O)c3ccccc3)NC2=O)c([N+](=O)[O-])cc1OC` was 101%; that for `O=C1OC(c2ccccc2)(c2cc(Br)c(O)c(Br)c2)c2ccccc21` (stereo unspecified) was 111%.

As for `O=C(O)C(Cc1ccccc1)N1C(=O)c2c(Cl)c(Cl)c(Cl)c(Cl)c2C1=O` (stereo unspecified), the “viability” value is 122%.

(Values after PubChem BioAssay AID588742 (Southern Research Specialized Biocontainment Screening …, 2011).)
